This note sets out measurements from PubChem BioAssay (NCI).

Test systems include SR leukemia; RPMI-8226 leukemia; OVCAR-8 ovarian; OVCAR-5 ovarian; OVCAR-4 ovarian; SK-OV-3 ovarian; IGROV1 ovarian; OVCAR-3 ovarian; HS 578T breast; NCI/ADR-RES ovarian.
Holding throughout (experiment): NCI-60 one-dose screen, 48 h (100 = growth as untreated, 0 = no growth, -100 = all killed)
Common to all, as to conditions: 10 µM

SMILES strings stand for the structures. The panel holds about 83,000 compounds, 20% with a hit somewhere; the sample as a whole holds those more often.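 Each cell line was grown in a 96-well plate and treated with one concentration of compound for 48 hours. Values below 10 were considered active.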 Values without a mark were called inactive. Activity calls are given as the source filed them.

For `CC(=O)c1c[nH]c2ccccc12`, the growth was 91.4% in the test on SR leukemia; 110% in the test on RPMI-8226 leukemia; 98.6% in the test with OVCAR-8 ovarian; 111% in the test with OVCAR-5 ovarian; 99.8% in the test on OVCAR-4 ovarian; 108% in the test on SK-OV-3 ovarian. Further, the growth in the test on IGROV1 ovarian was 101%; in the test on OVCAR-3 ovarian, 120%; in the test on HS 578T breast it was 104%; in the test on NCI/ADR-RES ovarian it was 107%.
With `O=c1c2ccccc2c(Br)c(Br)c2ccccc12`, the growth in the test on SR leukemia is 64.4%; in the test on RPMI-8226 leukemia, 88.5%; in the test with OVCAR-8 ovarian it was 96.6%; with OVCAR-5 ovarian, 113%; in the test on OVCAR-4 ovarian it was 82.1%; in the test on SK-OV-3 ovarian, 109%. Also, the growth in the test on IGROV1 ovarian was 91.4%; with OVCAR-3 ovarian, 108%; in the test with HS 578T breast it was 107%; in the test on NCI/ADR-RES ovarian, 60.5%.
For `CC(=O)c1cc2c(cc1F)C(C)(C)CCC2(C)C`, the growth in the test on SR leukemia is 92.5%; with RPMI-8226 leukemia, 114%; in the test on OVCAR-8 ovarian it was 104%; with OVCAR-5 ovarian it was 90.1%; in the test on OVCAR-4 ovarian, 103%; with SK-OV-3 ovarian it was 105%. Further, the growth is 101% in the test on IGROV1 ovarian, 101% with OVCAR-3 ovarian, 99% in the test on HS 578T breast and 99.3% with NCI/ADR-RES ovarian.
As to `NC(C(=O)O)c1ccc([N+](=O)[O-])cc1` (stereo not given), the growth is 113% in the test on SR leukemia; 116% with RPMI-8226 leukemia; 112% with OVCAR-8 ovarian; 92.2% in the test on OVCAR-5 ovarian; 107% in the test with OVCAR-4 ovarian; 96.4% in the test on SK-OV-3 ovarian. The growth in the test on IGROV1 ovarian was 109%; with OVCAR-3 ovarian, 107%; with HS 578T breast, 117%; with NCI/ADR-RES ovarian it was 105%.
For `O=C(O)C(O)c1ccccc1` (stereo not given), the growth in the test with SR leukemia is 94.7%; with RPMI-8226 leukemia it was 113%; in the test with OVCAR-8 ovarian, 105%; with OVCAR-5 ovarian it was 103%; in the test on OVCAR-4 ovarian, 98.6%; in the test on SK-OV-3 ovarian, 109%. Besides, the growth with IGROV1 ovarian is 107%; with OVCAR-3 ovarian, 112%; in the test on HS 578T breast, 110%; in the test on NCI/ADR-RES ovarian, 105%.
For the molecule `CN(C)c1ccc(C(c2ccc(O)cc2)c2ccc(N(C)C)cc2)cc1`, the growth in the test with SR leukemia is 67.5%; in the test with RPMI-8226 leukemia it was 80.1%; with OVCAR-8 ovarian, 94.1%; in the test with OVCAR-5 ovarian, 98.6%; in the test on OVCAR-4 ovarian, 94.9%; in the test with SK-OV-3 ovarian, 104%. The growth was 106% in the test with IGROV1 ovarian, 92.5% with OVCAR-3 ovarian, 91.8% with HS 578T breast and 93.9% in the test with NCI/ADR-RES ovarian.
As to `C=CC[N+](C)(C)C`, the growth in the test with SR leukemia is 90.8%; in the test with RPMI-8226 leukemia it was 101%; with OVCAR-8 ovarian, 106%; in the test on OVCAR-5 ovarian, 102%; in the test on OVCAR-4 ovarian, 109%; with SK-OV-3 ovarian it was 108%. Moreover, the growth was 99.7% in the test on IGROV1 ovarian, 118% with OVCAR-3 ovarian, 95.5% in the test with HS 578T breast and 105% in the test on NCI/ADR-RES ovarian.
As to `COc1ccc(C(O)c2ccccc2)cc1` (stereo not given), the growth is 102% in the test on SR leukemia; 108% in the test with RPMI-8226 leukemia; 97.3% with OVCAR-8 ovarian; 102% with OVCAR-5 ovarian; 92.6% with OVCAR-4 ovarian; 99.2% in the test on SK-OV-3 ovarian. The growth with IGROV1 ovarian is 99.3%; in the test on OVCAR-3 ovarian it was 107%; with HS 578T breast, 108%; with NCI/ADR-RES ovarian it was 105%.
Turning to `COc1cc(/C=C(\C#N)C(=O)c2ccccc2)ccc1OCc1ccccc1`, the growth in the test with SR leukemia was 109%; in the test on RPMI-8226 leukemia it was 107%; with OVCAR-8 ovarian, 108%; in the test on OVCAR-5 ovarian it was 103%; in the test on OVCAR-4 ovarian, 106%; with SK-OV-3 ovarian it was 107%. Also, the growth is 91.1% in the test on IGROV1 ovarian, 101% with OVCAR-3 ovarian, 97.5% in the test on HS 578T breast and 98.4% with NCI/ADR-RES ovarian.
Regarding `CCOC(=O)C1=C(C)NC(=O)NC1c1cccs1` (stereo not given), the growth was 76.5% in the test with SR leukemia; 99.8% in the test with RPMI-8226 leukemia; 94.1% in the test on OVCAR-8 ovarian; 122% in the test on OVCAR-5 ovarian; 117% in the test on OVCAR-4 ovarian; 105% in the test with SK-OV-3 ovarian. Further, the growth in the test with IGROV1 ovarian is 113%; with OVCAR-3 ovarian, 118%; in the test with HS 578T breast it was 99%; with NCI/ADR-RES ovarian it was 111%.
With `CC(C)OC(C(=O)O)c1ccccc1` (stereo not given), the growth with SR leukemia is 125%; in the test on RPMI-8226 leukemia it was 105%; in the test on OVCAR-8 ovarian, 109%; with OVCAR-5 ovarian it was 97.1%; with OVCAR-4 ovarian it was 96.2%; in the test with SK-OV-3 ovarian, 100%. In addition, the growth in the test with IGROV1 ovarian is 124%; in the test with OVCAR-3 ovarian it was 110%; with HS 578T breast, 112%; in the test with NCI/ADR-RES ovarian it was 104%.
In the case of `Clc1ccc(-c2n[nH]c3c2Cc2ccccc2-3)cc1Cl`, the growth is 112% in the test with SR leukemia; 57.9% in the test with RPMI-8226 leukemia; 110% in the test with OVCAR-8 ovarian; 111% in the test with OVCAR-5 ovarian; 99.9% in the test on OVCAR-4 ovarian; 99.4% with SK-OV-3 ovarian. The growth in the test on IGROV1 ovarian was 63%; in the test with OVCAR-3 ovarian it was 110%; in the test with HS 578T breast, 110%; in the test with NCI/ADR-RES ovarian, 95.1%.
Consider `O=C(Nc1cc(-c2ccccc2)[nH]n1)c1ccc(Cl)cc1`, for which the growth in the test on SR leukemia is 47.7%; in the test on RPMI-8226 leukemia it was 36.6%; with OVCAR-8 ovarian, 84.3%; with OVCAR-5 ovarian it was 80.7%; in the test on OVCAR-4 ovarian, 71%; with SK-OV-3 ovarian, 62.7%. The growth with IGROV1 ovarian is 3.1% (active); with OVCAR-3 ovarian, 80.5%; in the test on HS 578T breast, 80.6%; in the test with NCI/ADR-RES ovarian, 85%.
Take `Cc1cc(O)ccc1O`: the growth in the test on SR leukemia was 104%; with RPMI-8226 leukemia it was 59.5%; in the test on OVCAR-8 ovarian, 104%; in the test with OVCAR-5 ovarian, 116%; in the test on OVCAR-4 ovarian it was 98.5%; in the test with SK-OV-3 ovarian, 112%. Further, the growth in the test on IGROV1 ovarian was 114%; with OVCAR-3 ovarian, 110%; with HS 578T breast it was 103%; in the test on NCI/ADR-RES ovarian, 96.5%.
Consider `CC1NC(=O)NC1CCCCCC(=O)O` (stereo not given), for which the growth in the test with SR leukemia was 118%; in the test on RPMI-8226 leukemia, 84%; with OVCAR-8 ovarian, 94.8%; with OVCAR-5 ovarian it was 97.6%; in the test with OVCAR-4 ovarian, 112%; with SK-OV-3 ovarian it was 109%. Besides, the growth in the test with IGROV1 ovarian is 125%; in the test with OVCAR-3 ovarian it was 108%; in the test on HS 578T breast, 106%; with NCI/ADR-RES ovarian, 113%.
